Laboratory results as given in PubChem BioAssay (NCATS).
Records with an inconclusive call do not appear. Calls of active or inactive are those of the source. Unless noted, the call rests on the fitted dose curve; in most records, active means well fitted curve in the direction sought with a large enough effect; inconclusive means small, poorly fitted or top-dose-only effect, or another doubt; inactive means no such curve, though single readings can be large; an effect the other way counts as inactive or inconclusive.

Tests used:
[1] = molecular target: DNA polymerase III PolC-type (Bacillus subtilis (strain 168)) (UniProt P13267); test: qHTS Validation Assay for the Inhibitors of DNA Replication in Gram-Positive Bacteria (AID 485295);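 further: PicoGreen fluorescence of double-stranded DNA made on primed circular M13 template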
DNA polymerase III PolC-type (Bacillus subtilis (strain 168)), sequence (P13267 whole entry, looked up): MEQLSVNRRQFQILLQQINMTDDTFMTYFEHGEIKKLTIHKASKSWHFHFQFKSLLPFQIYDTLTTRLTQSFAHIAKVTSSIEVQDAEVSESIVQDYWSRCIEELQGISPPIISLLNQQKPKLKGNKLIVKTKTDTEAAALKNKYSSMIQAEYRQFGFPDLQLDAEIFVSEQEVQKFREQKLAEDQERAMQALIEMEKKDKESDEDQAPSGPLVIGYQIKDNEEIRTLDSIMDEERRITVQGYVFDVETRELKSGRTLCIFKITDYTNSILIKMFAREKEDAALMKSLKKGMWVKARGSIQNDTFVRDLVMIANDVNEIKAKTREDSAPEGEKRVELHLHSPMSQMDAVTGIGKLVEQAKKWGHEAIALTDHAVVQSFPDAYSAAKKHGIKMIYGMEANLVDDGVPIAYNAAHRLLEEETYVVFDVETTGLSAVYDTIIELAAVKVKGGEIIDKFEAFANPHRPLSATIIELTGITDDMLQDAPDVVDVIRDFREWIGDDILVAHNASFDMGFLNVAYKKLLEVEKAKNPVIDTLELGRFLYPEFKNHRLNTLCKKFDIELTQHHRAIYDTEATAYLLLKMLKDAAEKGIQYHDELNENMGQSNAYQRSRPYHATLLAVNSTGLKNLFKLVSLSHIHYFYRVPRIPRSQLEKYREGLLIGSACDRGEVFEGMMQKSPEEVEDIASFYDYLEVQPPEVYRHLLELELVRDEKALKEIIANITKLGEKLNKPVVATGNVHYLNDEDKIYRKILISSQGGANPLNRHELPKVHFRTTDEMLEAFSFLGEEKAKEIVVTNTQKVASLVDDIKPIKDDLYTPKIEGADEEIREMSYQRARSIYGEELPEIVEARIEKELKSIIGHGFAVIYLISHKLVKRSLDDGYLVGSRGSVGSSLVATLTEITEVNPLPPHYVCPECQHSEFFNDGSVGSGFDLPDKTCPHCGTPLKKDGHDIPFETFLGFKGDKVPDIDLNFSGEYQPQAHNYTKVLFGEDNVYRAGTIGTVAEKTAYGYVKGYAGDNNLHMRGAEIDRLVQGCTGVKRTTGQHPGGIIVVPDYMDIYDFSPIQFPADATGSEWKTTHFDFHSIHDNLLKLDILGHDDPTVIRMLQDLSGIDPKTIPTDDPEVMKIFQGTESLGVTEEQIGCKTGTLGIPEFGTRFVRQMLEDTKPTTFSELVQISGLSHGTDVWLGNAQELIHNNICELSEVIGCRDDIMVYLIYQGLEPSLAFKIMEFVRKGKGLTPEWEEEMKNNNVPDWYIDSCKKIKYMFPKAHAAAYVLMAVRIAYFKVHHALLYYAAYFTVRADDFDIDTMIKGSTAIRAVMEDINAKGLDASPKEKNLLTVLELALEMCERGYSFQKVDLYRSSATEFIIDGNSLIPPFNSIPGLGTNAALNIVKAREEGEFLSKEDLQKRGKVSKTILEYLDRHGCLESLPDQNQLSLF
Procedure, shortened: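 Reconstituted B. subtilis holoenzyme (Pol III, beta clamp, SSB, primase) was preincubated with compound at room temperature, then given single-stranded circular M13Gori plus dNTPs and NTPs. EDTA-containing PicoGreen stopped the reaction, and dsDNA product was read by fluorescence.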

[2] = molecular target: Tumor susceptibility gene 101 protein (Homo sapiens) (UniProt Q99816); test: qHTS Validation Assay for Iinhibitors of HIV-1 Budding by Blocking the Interaction of PTAP/TSG101 (AID 485342; calls by dose curve)
Procedure, shortened: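 Tsg101 binding domain (10 uM final) in pH 7.5 HEPES/NaCl/Tween 20/EDTA/TCEP buffer was mixed with pin-transferred compounds, then FITC-labeled PTAP peptide (50 nM final) was added; after 20 min at r.t., fluorescence polarization was read.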

[3] = qHTS Validation Assay to Find Inhibitors of Chronic Active B-Cell Receptor Signaling (AID 485345; active means well fitted curve in the direction sought with a large enough effect in the main read-out, with a control signal flat, not every such curve was filed as active)
Procedure, shortened: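 TMD8 ABC-DLBCL cells with dox-inducible green luciferase–IκBα fusion and red native luciferase; compounds 46 uM–3 nM, 4 h at 37C with doxycycline in 0.5% FBS IMDM. Green/red ratio normalized to basal and 10 uM MG-132.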

[4] = molecular target: Beta-2 adrenergic receptor (Homo sapiens) (UniProt P07550); test: qHTS validation assay of beta-arrestin-biased ligands of beta2-adrenergic receptor (AID 485366)
Beta-2 adrenergic receptor (Homo sapiens), sequence (P07550 whole entry, looked up): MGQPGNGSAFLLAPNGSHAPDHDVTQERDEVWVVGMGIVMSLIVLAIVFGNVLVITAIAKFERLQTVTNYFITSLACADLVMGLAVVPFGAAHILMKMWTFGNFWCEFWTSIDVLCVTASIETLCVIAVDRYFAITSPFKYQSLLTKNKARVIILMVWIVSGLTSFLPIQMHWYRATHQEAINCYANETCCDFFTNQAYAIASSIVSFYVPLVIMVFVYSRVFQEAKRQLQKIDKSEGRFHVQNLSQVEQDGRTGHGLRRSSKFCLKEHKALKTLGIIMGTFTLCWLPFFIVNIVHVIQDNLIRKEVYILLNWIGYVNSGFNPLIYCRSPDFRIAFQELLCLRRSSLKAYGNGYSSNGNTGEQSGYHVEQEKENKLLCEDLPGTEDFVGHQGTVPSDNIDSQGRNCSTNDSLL
Procedure, shortened: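 Compound series up to 46 microM applied to beta2-AR/beta-arrestin Tango cells, 18 hr, 37 degrees C, 5% CO2. Read-out: tTA-driven luciferase luminescence, converted to %Activity; concentration-response curves assigned curve classes.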

[5] = molecular target: ATP-dependent 6-phosphofructokinase (Trypanosoma brucei brucei) (UniProt O15648); test: qHTS Validation Assay to Find Inhibitors of T. brucei phosphofructokinase (AID 485368); settings: T. brucei PFK enzyme assay, qHTS 7-point titration; at 57.5 µM (top of the series)
Procedure, shortened: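 qHTS format, up to 57 uM. PFK 1.25 nM; F6P 0.5 mM; ATP 0.1 mM; 5 mM MgCl2, 0.01% Tween20, 0.1% BSA; 0.1 M TEA pH 8.0; 45 min RT; ADP-Glo readout; no-enzyme control = full inhibition.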

[6] = Quantitative high throughput screen for delayed death inhibitors of the malarial parasite plastid, 48 hour incubation (AID 488752); further: nearly all actives have a fitted effect of over 65% in size
Procedure, shortened: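 One-generation (48 h) growth assay: a decrease in luciferase signal from an integrated reporter in P. falciparum-infected red cells (0.1% parasitemia, 2% hematocrit) after compound exposure at 37 C indicates parasite inhibition.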

[7] = molecular target: Thioredoxin reductase 1, cytoplasmic (Rattus norvegicus) (UniProt O89049); test: qHTS Assay for Substrates of Mammalian Selenoprotein Thioredoxin Reductase 1 (TrxR1) (AID 488772);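 further: a drop in NADPH fluorescence below the no-compound background marks a TrxR1 substrate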
Thioredoxin reductase 1, cytoplasmic (Rattus norvegicus), sequence (O89049 whole entry, looked up): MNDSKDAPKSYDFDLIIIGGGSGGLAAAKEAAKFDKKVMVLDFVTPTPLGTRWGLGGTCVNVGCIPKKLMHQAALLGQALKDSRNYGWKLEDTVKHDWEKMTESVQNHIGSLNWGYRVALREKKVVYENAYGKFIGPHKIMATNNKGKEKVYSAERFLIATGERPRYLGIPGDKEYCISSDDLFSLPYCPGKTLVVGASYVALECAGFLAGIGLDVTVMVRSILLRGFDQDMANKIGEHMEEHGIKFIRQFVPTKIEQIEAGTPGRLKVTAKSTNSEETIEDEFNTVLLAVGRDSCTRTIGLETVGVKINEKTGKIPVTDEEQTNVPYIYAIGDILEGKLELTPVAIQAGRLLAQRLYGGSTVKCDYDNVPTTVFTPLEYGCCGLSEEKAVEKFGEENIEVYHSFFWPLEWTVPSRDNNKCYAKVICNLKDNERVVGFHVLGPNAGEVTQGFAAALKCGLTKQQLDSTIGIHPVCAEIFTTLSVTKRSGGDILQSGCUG
Procedure, shortened: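 In this dual-purpose format, potential substrates are identified from the first fluorescence read after selenite addition, not from the 8-minute delta. Rat enzyme is preincubated with NADPH and then with compound at ~22 deg C.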

[8] = molecular target: Thioredoxin reductase 1, cytoplasmic (Rattus norvegicus) (UniProt O89049); test: qHTS Assay for Inhibitors of Mammalian Selenoprotein Thioredoxin Reductase 1 (TrxR1) (AID 488773); settings: Potency: inhibition;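 further: drop in NADPH fluorescence over an 8 min run after selenite addition; nearly all actives have a fitted effect of over 40% in size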
Procedure, shortened: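 Inhibition is scored from the loss of NADPH fluorescence between first and last reads of an 8-min kinetic run. Selenite (400 uM) was the substrate, added after 15 min compound preincubation at room temperature.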

[9] = molecular target: M-phase phosphoprotein 8 (Homo sapiens) (UniProt Q99549); test: qHTS Validation Assay for Inhibitors for MPP8 Chromodomain Interactions with Methylated Histone Tails (AID 488949);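 further: AlphaScreen signal from MPP8 chromodomain bound to biotinylated H3K9me3 peptide; top concentration of the series differs between compounds; nearly all actives have a fitted effect of over 55% in size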
M-phase phosphoprotein 8 (Homo sapiens), sequence (Q99549 whole entry, looked up): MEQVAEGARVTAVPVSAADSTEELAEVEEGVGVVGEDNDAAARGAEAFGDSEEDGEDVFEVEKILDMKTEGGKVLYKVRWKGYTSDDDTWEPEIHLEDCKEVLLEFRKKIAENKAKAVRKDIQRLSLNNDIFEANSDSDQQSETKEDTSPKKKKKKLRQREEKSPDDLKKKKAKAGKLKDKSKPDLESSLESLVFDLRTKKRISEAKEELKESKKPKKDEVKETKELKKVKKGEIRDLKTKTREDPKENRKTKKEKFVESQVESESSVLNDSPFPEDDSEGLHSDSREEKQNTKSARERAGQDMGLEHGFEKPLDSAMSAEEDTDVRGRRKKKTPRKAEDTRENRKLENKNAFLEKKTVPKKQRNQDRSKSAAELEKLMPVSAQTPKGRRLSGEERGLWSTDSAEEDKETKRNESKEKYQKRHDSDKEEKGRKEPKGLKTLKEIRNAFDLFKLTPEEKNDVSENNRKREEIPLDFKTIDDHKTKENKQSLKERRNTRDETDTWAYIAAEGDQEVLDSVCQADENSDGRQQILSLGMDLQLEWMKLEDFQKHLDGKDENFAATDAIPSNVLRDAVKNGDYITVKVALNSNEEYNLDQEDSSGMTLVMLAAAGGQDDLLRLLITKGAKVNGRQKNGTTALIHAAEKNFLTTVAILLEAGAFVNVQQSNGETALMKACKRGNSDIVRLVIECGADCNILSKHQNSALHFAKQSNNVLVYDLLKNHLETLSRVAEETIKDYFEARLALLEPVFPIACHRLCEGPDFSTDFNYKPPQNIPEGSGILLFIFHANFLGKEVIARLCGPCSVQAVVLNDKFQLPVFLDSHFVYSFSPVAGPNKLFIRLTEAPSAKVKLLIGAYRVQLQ
Procedure, shortened: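 MPP8 (50 nM) was preincubated with biotinylated H3(1-18)K9me3 peptide (50 nM) in PBS pH 7.4, 0.01% Tween-20 for 30 min at room temperature, then with compounds for 30 min; binding was detected by AlphaScreen.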

[10] = molecular target: Chromobox protein homolog 1 (Homo sapiens) (UniProt P83916); test: qHTS Validation Assay for Inhibitors of HP1-beta Chromodomain Interactions with Methylated Histone Tails (AID 488953);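 further: loss of AlphaScreen luminescence from HP1-beta binding biotinylated H3K9me3 peptide; nearly all actives have a fitted effect of over 50% in size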
Chromobox protein homolog 1 (Homo sapiens), sequence (P83916 whole entry, looked up): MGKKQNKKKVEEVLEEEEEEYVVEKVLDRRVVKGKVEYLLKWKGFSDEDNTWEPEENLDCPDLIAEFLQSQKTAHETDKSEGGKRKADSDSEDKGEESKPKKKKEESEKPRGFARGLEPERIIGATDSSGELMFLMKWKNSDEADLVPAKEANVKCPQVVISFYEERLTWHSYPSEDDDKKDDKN
Procedure, shortened: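 AlphaScreen proximity signal from streptavidin donor and nickel chelate acceptor beads (final 10 ug/mL) after 30 min dark incubation. Compounds had 30 min at room temperature with preformed complex of 50 nM HP1-beta and 50 nM b-H3(1-18)K9me3 in PBS pH 7.4 with 0.01% Tween-20.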

[11] = molecular target: Transient receptor potential cation channel subfamily V member 1 (Homo sapiens) (UniProt Q8NER1); test: HTS Assay for Compounds that Act as Enhancers of the Vanilloid Receptor 1 (AID 488979)
Transient receptor potential cation channel subfamily V member 1 (Homo sapiens), sequence (Q8NER1 whole entry, looked up): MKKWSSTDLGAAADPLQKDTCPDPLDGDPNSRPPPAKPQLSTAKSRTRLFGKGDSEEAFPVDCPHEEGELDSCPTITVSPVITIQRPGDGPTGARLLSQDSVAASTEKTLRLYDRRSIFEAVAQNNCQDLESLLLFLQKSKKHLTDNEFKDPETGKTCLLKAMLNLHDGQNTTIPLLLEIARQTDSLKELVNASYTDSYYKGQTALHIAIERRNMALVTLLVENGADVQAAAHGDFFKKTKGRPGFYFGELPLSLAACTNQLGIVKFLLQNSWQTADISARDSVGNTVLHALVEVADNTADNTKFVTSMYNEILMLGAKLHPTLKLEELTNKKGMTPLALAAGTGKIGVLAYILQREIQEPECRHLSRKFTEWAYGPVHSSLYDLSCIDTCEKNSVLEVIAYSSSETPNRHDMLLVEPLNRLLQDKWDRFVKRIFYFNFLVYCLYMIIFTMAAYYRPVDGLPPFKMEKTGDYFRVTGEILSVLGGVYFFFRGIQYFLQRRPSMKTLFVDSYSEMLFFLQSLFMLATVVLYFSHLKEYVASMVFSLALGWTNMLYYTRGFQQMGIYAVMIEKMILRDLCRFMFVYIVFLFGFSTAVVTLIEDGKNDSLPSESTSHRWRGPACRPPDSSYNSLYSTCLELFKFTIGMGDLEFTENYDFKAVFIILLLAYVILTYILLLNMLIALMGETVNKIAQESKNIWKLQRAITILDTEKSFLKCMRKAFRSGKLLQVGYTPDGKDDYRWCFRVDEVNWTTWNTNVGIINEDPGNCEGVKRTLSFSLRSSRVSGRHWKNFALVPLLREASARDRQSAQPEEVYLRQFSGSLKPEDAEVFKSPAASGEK
Procedure, shortened: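 TRPV1-expressing cells loaded with Fluo-8 calcium dye; compounds added and calcium influx read kinetically for 3 min (agonist phase), then capsaicin at EC20 added and read 2 min more for enhancement. Fluorescence ex 480/em 520 nm.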

[12] = molecular target: Thyrotropin receptor (Homo sapiens) (UniProt P16473); test: qHTS Assay for Antagonists of the Thyroid Stimulating Hormone Receptor (AID 488980)
Procedure, shortened: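 HEK293 cells transfected with human TSHR, suspended in HEPES-buffered HBSS with 70 uM RO 20-1724, were treated with compounds plus TSH at EC80 (4 nM final). cAMP was measured by competitive HTRF (cryptate anti-cAMP antibody, cAMP-d2 acceptor).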

[13] = molecular target: Flap endonuclease 1 (Homo sapiens) (UniProt P39748); test: qHTS Validation Assay for the Inhibitors of Human Flap endonuclease 1 (FEN1) (AID 488816)
Procedure, shortened: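 Steps: add FEN1 (10 nM reagent) or buffer only; pin compounds; hold 15 min at room temperature; start with substrate, 50 nM final; read at 0 and 15 min; correct, normalize and fit a four-parameter Hill curve.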

[14] = molecular target: Methanococcus maripaludis chaperonin (MmCpn) (UniProt Q6LX38); test: High-Throughput Screening for Modulators of Cytosolic Chaperonin Activity: MmCpn Primary Screen (AID 488978);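 further: 50 nM MmCpn enzyme hydrolysing 30 µM ATP at 37 °C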
Procedure, shortened: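 MmCpn (50 nM final) was preincubated with compound 5 min at RT, then 30 uM ATP (final) was added and the reaction ran 10 min at 37C. ADP produced was detected by Transcreener HTRF (ex 320 nm; em 590/665 nm).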

[15] = molecular target: D(1A) dopamine receptor (Homo sapiens) (UniProt P21728); test: HTS Assay for Allosteric Agonists of the Human D1 Dopamine Receptor: Primary Screen for Agonists (AID 488981)
D(1A) dopamine receptor (Homo sapiens), sequence (P21728 whole entry, looked up): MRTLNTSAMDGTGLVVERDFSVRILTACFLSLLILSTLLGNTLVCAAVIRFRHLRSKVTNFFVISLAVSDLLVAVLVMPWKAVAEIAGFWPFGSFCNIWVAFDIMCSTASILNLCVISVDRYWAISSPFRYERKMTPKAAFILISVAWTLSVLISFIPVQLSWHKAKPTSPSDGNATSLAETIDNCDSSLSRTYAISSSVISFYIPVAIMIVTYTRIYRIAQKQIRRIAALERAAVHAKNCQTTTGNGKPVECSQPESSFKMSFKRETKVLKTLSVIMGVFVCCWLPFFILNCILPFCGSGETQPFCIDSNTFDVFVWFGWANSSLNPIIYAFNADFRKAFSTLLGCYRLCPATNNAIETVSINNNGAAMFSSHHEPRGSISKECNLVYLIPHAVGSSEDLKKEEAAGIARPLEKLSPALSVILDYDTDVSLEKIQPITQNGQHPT
Procedure, shortened: (§1)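 Tetracycline-induced HEK293 T-REx cells force-coupled to calcium signalling were incubated overnight at 30 C and dye-loaded at room temperature. Calcium flux over 180 s after compound addition flagged agonists; a further 180 s read after EC20 dopamine flagged potentiators.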

[16] = molecular target: D(1A) dopamine receptor (Homo sapiens) (UniProt P21728); test: HTS Assay for Allosteric Agonists of the Human D1 Dopamine Receptor: Primary Screen for Potentiators (AID 488982)
Procedure, shortened: as §1

[17] = molecular target: D(1A) dopamine receptor (Homo sapiens) (UniProt P21728); test: HTS Assay for Allosteric Agonists of the Human D1 Dopamine Receptor: Primary Screen for Antagonists (AID 488983);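 further: calcium flux response to an EC80 dopamine challenge measured with no-wash dye; nearly all actives have a fitted effect of over 65% in size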
Procedure, shortened: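 Calcium-flux read-out in inducible HEK293 T-REx cells expressing D1, dye-loaded 30–90 min at room temperature. Kinetic reads: 180 s after compound (agonist phase), then 180 s after an EC80 dopamine challenge.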

[18] = Quantitative high throughput screen for delayed death inhibitors of the malarial parasite plastid, 96 hour incubation (AID 488745); further: nearly all actives have a fitted effect of over 70% in size
Procedure, shortened: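 Decreased firefly luciferase luminescence indicates inhibited growth of reporter-integrated P. falciparum after two generations (96 h, 37 C, 5% CO2). Infected erythrocytes at 0.1% parasitemia, 2% hematocrit, in Albumax-supplemented RPMI 1640.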

Measured: Potency

NC1CC1c1ccccc1 (configuration not stated)
not listed: [13] | [14] | [15] | [16] | [17] | [18]
inactive: all other assays above

CCCN(CCC)C1CCc2ccc(O)cc2C1 (configuration not stated)
not listed: [5] | [6] | [7] | [17] | [18]
inactive: all other assays above

Cn1cnc(CCN)c1
not listed: [4] | [5] | [18]
inactive: all other assays above

NCc1cc(=O)[nH]o1
not listed: [4] | [5] | [13]
inactive: all other assays above

CC(=O)[C@H]1CCC2C3CC[C@H]4C[C@H](O)CC[C@]4(C)C3CC[C@@]21C (some centres not stated)
not listed: [5] | [13] | [18]
inactive: all other assays above

NC(N)=NOCCC(N)C(=O)O (configuration not stated)
not listed: [4] | [5] | [13] | [18]
inactive: all other assays above

Oc1ccc2c3c1O[C@H]1c4[nH]c5c(c4C[C@@]4(O)[C@@H](C2)N(CC2CC2)CC[C@]314)C[C@@]1(O)[C@H]2Cc3ccc(O)c4c3[C@@]1(CCN2CC1CC1)[C@H]5O4
not listed: [4] | [6] | [10] | [13] | [18]
inactive: all other assays above
